Sampled rows, rich in hits. Any-hit rate of the full collection: about 7.4%.
NIH3T3 tox: NIH 3T3 cell cytotoxicity; NIH 3T3 viability, CellTiter-Glo ATP luminescence, 48-72 h; 94,000 tested, 4.3% active; Potency, µM (highest dose often 96.7 µM), inactives show top-dose activity change, negative = cytotoxicity, most hits filed as inhibitors; AID 1345082; note: nearly all actives have a fitted effect of over 55% in size
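ATP-dependent luminescence (CellTiter-Glo) served as the viability signal for NIH 3T3 cells treated with compound for 48 or 72 hr at 37 °C.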
NPR1 antag: human Npr1 receptor antagonism; P16066; HEK293 hNpr1 GloSensor cGMP, ANP-stimulated luminescence; Potency, µM (highest dose often 46.3 µM), without a hit: at the top dose activity change, negative = inhibition, actives largely listed as inhibitors; 76,000 tested, 1.6% active; AID 1347048; calls by dose curve; note: nearly all actives have a fitted effect of over 60% in size
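HEK293 cells stably expressing human Npr1 and cGMP GloSensor pGS-40F, loaded 2 h with 2% GloSensor reagent, given compound 30 min at room temperature. Luminescence read before and 20 min after 0.1 nM hNppA.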
HEK293 tox: cytotoxic compounds in HEK 293 cells. HEK 293 viability, ATP luminescence (CellTiter-Glo), 48-72 h. Potency, µM (doses to about 115 µM), inactives show at the highest dose activity change, negative = cytotoxicity, usual class: inhibitors. 94,000 tested, 6.6% active. AID 1345083; note: nearly all actives have a fitted effect of over 60% in size
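HEK 293 cells seeded at 250 cells/well were exposed to compound for 48 or 72 hr at 37 degree Celsius. Viability taken as ATP content by CellTiter-Glo luminescence.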
SNCA viab count: reduces viability of HEK-293 SNCA reporter cells; HEK-293-SNCA-luc viability, GF-AFC fluorescence, 24 h; Potency, µM (titrated, usually from 57.1 µM), for inactives: at the highest dose activity change, negative = cytotoxicity, actives largely listed as cytotoxic; 150,000 tested, 0.12% active; AID 1671193;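 note: 0% = DMSO-treated cells and -100% = medium-only wells without cells; nearly all actives have a fitted effect of over 30% in size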
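Cytotoxicity counterscreen: after 24 h compound treatment of genome-edited SNCA-luciferase HEK-293 cells, live-cell protease substrate GF-AFC read by fluorescence after 30 min; activity scaled between DMSO (0%) and medium-only (-100%), curves Hill-fitted.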
FLuc inh: blocks purified firefly luciferase enzyme activity | purified P. pyralis luciferase, luminescence, biochemical | 76,000 tested, 2.5% active | Potency, µM (series often up to 115 µM), hits mostly inhibitors | P08659; note: nearly all actives have a fitted effect of over 65% in size
Target sequence (P08659 whole entry, looked up): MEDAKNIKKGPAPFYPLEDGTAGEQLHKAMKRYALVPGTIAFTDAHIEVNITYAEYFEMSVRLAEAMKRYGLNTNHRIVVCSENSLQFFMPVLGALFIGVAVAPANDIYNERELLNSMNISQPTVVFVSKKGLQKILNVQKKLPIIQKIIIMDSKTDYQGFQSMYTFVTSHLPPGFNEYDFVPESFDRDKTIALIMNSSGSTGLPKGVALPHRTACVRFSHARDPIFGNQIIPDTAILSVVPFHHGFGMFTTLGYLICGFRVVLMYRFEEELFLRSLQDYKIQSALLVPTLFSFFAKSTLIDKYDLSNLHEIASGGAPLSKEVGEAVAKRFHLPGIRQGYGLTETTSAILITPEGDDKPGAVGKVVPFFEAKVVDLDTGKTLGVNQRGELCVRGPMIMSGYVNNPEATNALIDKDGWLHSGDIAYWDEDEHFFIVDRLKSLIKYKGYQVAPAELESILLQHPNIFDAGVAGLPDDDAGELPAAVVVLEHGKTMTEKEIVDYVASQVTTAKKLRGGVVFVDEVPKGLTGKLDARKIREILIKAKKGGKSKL
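Purified P. pyralis luciferase (10nM final) in 50mM Tris acetate pH 7.5, 10mM Mg acetate, 0.01% Tween-20, 0.05% BSA with 10uM D-luciferin and 10uM ATP. Compounds titrated qHTS. Luminescence imaged on CCD.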
SNCA expr inh: inhibitors of alpha-synuclein (SNCA) gene expression; HEK-293 SNCA-luciferase knock-in, luminescence, 24 h; Potency, µM (doses to about 57.2 µM), for inactives: at the highest dose activity change, negative = inhibition, hits mostly inhibitors; 140,000 tested, 0.17% active; AID 1671194;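 note: plate controls were DMSO cells for no effect and cell-free wells for full effect; nearly all actives have a fitted effect of over 45% in size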
An asterisk follows results filed as active; i = inactive; ? = inconclusive; . = no result given; [ ] = dose if it differs, or a comment. Unless noted, calls come from the whole dose curve; as a rule, active = well fitted curve in the direction sought with a large enough effect; inconclusive = small, poorly fitted or top-dose-only effect, or another doubt; inactive = no such curve, though single readings can be large; an effect the other way counts as inactive or inconclusive. Unless noted, % is set by controls: 0 for no effect and ±100 for the full control effect; potency is the fitted concentration of half-maximal effect.

SMILES	NIH3T3 tox	NPR1 antag	HEK293 tox	SNCA viab count	FLuc inh	SNCA expr inh
CCc1ccc(NC(=O)c2ccc3c(c2)N(CC)C2CCCCN2C3=O)cc1 (stereo not given)	?	-9%	25µM*	12%[12.5 µM]	?	?
O=C(c1ccc(C(F)(F)F)cc1)N1CCN(C(=O)c2nc3cccnc3n(CCc3ccccc3)c2=O)CC1	?	.	45µM*	-9%	.	-16%
O=C(c1ccccc1Cl)N1CCc2nc(C3CC3)nc(-c3ccc(Cl)cc3)c2C1	?	.	?	0%	.	1%
CC(=O)c1ccc(NC(=O)N2Cc3[nH]cnc3C[C@H]2c2nc(-c3ccc(F)cc3)no2)cc1	89µM*	-3%	-1%	-21%	?	36%
O=C(c1n[nH]c(=O)c2ccccc12)N1CCCC1c1nc(CCOc2ccc(F)cc2)no1 (stereo not given)	-30%	-28%	?	-25%	i	?
Cc1nc(CN2C[C@H](C(=O)NCc3cccc(F)c3)C[C@@H]2c2ccc(F)cc2)cs1	?	-2%[70.6 µM]	89µM*	-28%[87.6 µM]	i	-21%[87.6 µM]
O=C(C1CCCC1)N1CC2(CCN(CC3CCCCC3)C2)Cc2ccccc21 (stereo not given)	32µM*	.	?	-16%	.	-13%
C#CCNC(=O)C1CCCN(c2nccc(Nc3ccc(C)cc3)n2)C1 (stereo not given)	?	.	?	-10%[12.5 µM]	.	5%
Cc1cc(CN2CCn3c(nnc3-c3ccc(Cl)cc3)C2)no1	-5%	.	i	6%	.	1%
Cn1nccc1-c1nccc2c(=O)cc(N3CCOCC3)oc12	50µM*	-6%[70.6 µM]	?	-10%[87.6 µM]	i	21%[87.6 µM]
Cc1ccc([S+](=O)([O-])NC2CCN(c3ccc4nnc(C)n4n3)CC2)cc1	-27%	.	?	.	.	.
O=C(NCc1cccc(C(F)(F)F)c1)C1CCCN(Cc2cccc(-c3ccc(F)cc3F)c2)C1 (stereo not given)	?	.	35µM*	-12%	.	?
CC(C)(CN1CCOCC1)NC(=O)c1csc2nc(-c3ccc(F)cc3)cn12	-27%	0%	?	-20%	i	19%
O=C(NC1CCN(c2cc(-c3ccccc3)[nH]n2)C1)c1ccsc1 (stereo not given)	-15%	-7%	?	-10%	i	0%
Cc1ccc(NC(=O)N2Cc3[nH]cnc3C[C@H]2c2nc(-c3ccc(Cl)cc3)no2)cc1	?	?	71µM*	?	40µM*	-7%[87.6 µM]
CCn1c(=O)c2ccnn2c2ccc(C(=O)NCCCOC(C)C)cc21	-11%	-9%	?	10%	i	5%
Cc1nn2c(c1-c1cccnc1N1CCOCC1)N(CCCc1ccccc1)CCC2	?	?	50µM*	-23%[87.6 µM]	i	?
O=C1CCN(CC(O)C(F)(F)F)c2ccc(F)cc2CN1CC1CC1 (stereo not given)	?	.	-37%	.	.	.
COc1cc(F)ccc1-c1cnc2n[nH]c(-c3ccccc3)c2n1	?	-16%[70.6 µM]	?	10%[87.6 µM]	i	-23%[87.6 µM]
CC1CCN(c2ccc(-c3cccc(NC(=O)NC(C)C)c3)nn2)CC1	-17%	2.2µM*	?	2%	0.25µM*	?
O=C(c1ccc(Cl)nc1)N1CCC2(CC1)CCN(Cc1cccs1)c1ccccc1O2	?	?	25µM*	?	i	?
CNC(=O)[C@@H]1C[C@H](n2cc(CNC(=O)Nc3ccc(Cl)cc3)nn2)CN1	i	7%	-1%	-1%	i	-14%
Cc1nn2c(c1-c1ccnn1C(C)C)N(C(=O)COc1ccccc1C(N)=O)CCC2	28µM*	14%[70.6 µM]	0%[172 µM]	-3%[87.6 µM]	i	1%[87.6 µM]
Cc1ccccc1C1(O)CCN(C(=O)c2ccc(C#CC(C)(C)O)o2)C1 (stereo not given)	35µM*	-11%	?	-7%	i	18%
COc1ccc(-c2cc(N3CCCC(NC(=O)c4ccc(N(C)C)cc4)C3)n[nH]2)cc1 (stereo not given)	?	-24%	45µM*	-9%	7.1µM*	23%
O=C1N(C2CCNCC2)C(c2ccccc2)C12CCCC2 (stereo not given)	0%	-9%	3%	1%[12.5 µM]	i	?
Clc1ccc(CNC[C@H]2Cn3c(-c4ccccc4)cnc3CO2)cc1	89µM*	?	100µM*	-7%[87.6 µM]	i	-1%[87.6 µM]
